Inconclusive results are not listed. Active and inactive are the calls of the source. Calls follow the shape of the dose curve; as a rule, active = well fitted activation curve with a large enough effect in the main read-out, with a control signal flat (not every such curve was filed as active); inconclusive = small, poorly fitted or top-dose-only effect, or effect the other way, or a change in a side signal; inactive = flat fitted curve, though single readings scatter.
Target: 3',5'-cyclic-AMP phosphodiesterase 4B (Homo sapiens) (UniProt Q07343)
Sequence (Q07343 whole entry, looked up): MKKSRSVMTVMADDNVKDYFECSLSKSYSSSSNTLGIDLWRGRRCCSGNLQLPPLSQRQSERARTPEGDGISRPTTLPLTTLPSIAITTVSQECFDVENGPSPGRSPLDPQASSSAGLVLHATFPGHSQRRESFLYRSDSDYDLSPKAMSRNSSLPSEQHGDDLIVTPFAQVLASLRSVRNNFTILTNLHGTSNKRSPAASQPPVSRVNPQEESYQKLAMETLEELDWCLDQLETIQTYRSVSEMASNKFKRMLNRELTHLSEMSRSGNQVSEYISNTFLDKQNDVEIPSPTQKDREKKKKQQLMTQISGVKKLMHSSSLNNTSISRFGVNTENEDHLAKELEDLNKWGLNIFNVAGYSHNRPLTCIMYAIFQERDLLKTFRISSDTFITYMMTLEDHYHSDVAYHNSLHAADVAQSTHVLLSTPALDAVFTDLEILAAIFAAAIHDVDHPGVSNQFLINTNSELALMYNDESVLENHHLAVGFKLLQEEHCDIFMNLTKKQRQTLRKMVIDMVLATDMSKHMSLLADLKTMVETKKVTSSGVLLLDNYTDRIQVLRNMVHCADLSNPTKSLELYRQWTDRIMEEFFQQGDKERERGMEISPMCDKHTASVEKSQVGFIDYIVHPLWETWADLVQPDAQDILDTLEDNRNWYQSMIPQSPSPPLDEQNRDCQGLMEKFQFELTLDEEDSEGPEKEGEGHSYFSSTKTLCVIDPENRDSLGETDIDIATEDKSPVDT
Experiment: qHTS Assay for Inhibitors of PDE-IV (AID 607)
Details: HEK293 ACTOne CNG channel cells, membrane potential fluorescence; series mostly up to 22.9 µM
How it was run: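 Cell-based read-out of cAMP via a modified cyclic nucleotide-gated channel and membrane potential dye (535/590 nm) in HEK293 cells expressing PDE4 endogenously. Compounds tested up to 22.9 uM final; 100 uM RO 20-1724 reference.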

Potency, inactive:
CN(C)Cc1ccccc1-c1cc(N(C)Cc2ccco2)ncn1
c1cncc(-c2cncnc2NC2CCNCC2)c1
CN1CCN(c2ncc3nc(-c4cc(F)cc(F)c4)c(=O)n(C4CC4)c3n2)CC1
O=c1c(-c2ccc(F)cc2)nc2cnc(N3CCNCC3)nc2n1Cc1ccc(F)cc1
CN(Cc1ccco1)c1ncncc1-c1ccccc1Cl
CN1CCN(c2ncncc2-c2ccc(C(=O)N(C)C)cc2)CC1
CC(=O)NCCNc1ncncc1-c1ccccc1C
COCCn1c(=O)cnc2cnc(Oc3ccccc3)nc21
COc1ncc2nc(-c3cc(F)cc(F)c3)c(=O)n(C)c2n1
COCCn1c(=O)c(-c2cc(F)cc(F)c2)nc2cnc(N3CCOCC3)nc21
CN(C)c1ncnc2ccc(-c3cccnc3)cc12
CCNc1ncc2nc(-c3cn(C)c4ccccc34)c(=O)n(Cc3cccc(OC)c3)c2n1
COc1ccc(Oc2ncc3nc(C)c(=O)n(-c4ccccc4)c3n2)cc1
CN(Cc1ccco1)c1ncncc1-c1cccc(C#N)c1
O=c1c(-c2ccc(F)cc2)nc2cnc(N3CCOCC3)nc2n1Cc1cccs1
CCNc1ncc2nc(-c3ccc(Cl)cc3)c(=O)n(C[C@H]3CCCO3)c2n1
Cn1cc(-c2nc3cnc(Oc4ccccc4)nc3n(C3CC3)c2=O)c2ccccc21
O=c1c(-c2cccs2)nc2cnc(N3CCOCC3)nc2n1Cc1ccc(F)cc1
O=c1c(-c2ccc(F)cc2)nc2cnc(Nc3ccccc3)nc2n1C[C@H]1CCCO1
c1ccc(Nc2cc(-c3ccoc3)ncn2)cc1
COc1ccc(Oc2ncc3nc(-c4cn(C)c5ccccc45)c(=O)n(C4CC4)c3n2)cc1
COCCNc1ncncc1-c1c(C)noc1C
Cc1noc(C)c1-c1ccc2ncnc(Nc3ccc(F)cc3)c2c1
O=c1c(-c2cccs2)nc2cnc(N3CCOCC3)nc2n1Cc1cccs1
Cc1noc(C)c1-c1ccc2ncnc(N(C)C)c2c1
CC(=O)NCCNc1ncnc2ccc(-c3c(C)noc3C)cc12
CN1CCN(c2ncc3nc(-c4ccc(Cl)cc4)c(=O)n(Cc4cccs4)c3n2)CC1
CN(Cc1ccco1)c1ncncc1-c1ccoc1

From PubChem BioAssay (NCATS)
